Screening data: PubChem, National Center for Advancing Translational Sciences (NCATS)
This is a sample that favours compounds with a hit; in the whole collection about 8.7% have one here.
BAZ2B block – qHTS Assay for Inhibitors of BAZ2B. Bromodomain adjacent to zinc finger domain protein 2B (Homo sapiens), Q9UIF8. AlphaScreen BAZ2B-H3K14Ac peptide displacement. Potency, µM (doses to about 114 µM), inactives show top-dose activity change, negative = inhibition, usual class: inhibitors. 4.4% of 360,000 active; also: % is scaled to controls: 0 for no effect and ±100 for the full control effect; nearly all actives have a fitted effect of over 60% in size
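Complex of BAZ2B and biotin-H3K14Ac (50 nM apiece) forms over 30 min at RT, then faces library compounds up to 110 uM for another 30 min; AlphaScreen beads added, 20 min dark incubation, luminescence read.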
G9a block – qHTS Assay for Inhibitors of Histone Lysine Methyltransferase G9a; 8.8% of 350,000 active; G9a H3K9 monomethylation, AlphaScreen, 2 h; Potency, µM (series often up to 102 µM), inactives show top-dose activity, negative = inhibition, actives largely listed as inhibitors; also: % is scaled to controls: 0 for no effect and ±100 for the full control effect; nearly all actives have a fitted effect of over 75% in size
Target sequence (Q96KQ7 913-1193 limits assumed): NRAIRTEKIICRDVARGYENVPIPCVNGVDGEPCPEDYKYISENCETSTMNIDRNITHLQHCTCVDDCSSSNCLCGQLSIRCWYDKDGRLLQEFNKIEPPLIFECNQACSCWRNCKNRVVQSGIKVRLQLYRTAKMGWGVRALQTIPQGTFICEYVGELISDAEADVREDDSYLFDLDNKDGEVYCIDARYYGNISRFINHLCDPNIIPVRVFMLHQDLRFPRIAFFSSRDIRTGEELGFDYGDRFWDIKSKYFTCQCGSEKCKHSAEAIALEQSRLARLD
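G9a (20 nM) was preincubated 15 min with compound, then reacted 2 h at room temperature with 500 nM biotin-H3K9 peptide and 20 µM SAM. Monomethyl-H3K9 detected by AlphaScreen using anti-H3K9me1 antibody.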
JMJD2A Tudor inh – qHTS Assay for Inhibitors of JMJD2A-Tudor Domain. Lysine-specific demethylase 4A (Homo sapiens), O75164. Potency, µM (titrated, usually from 114 µM), for the others: top-dose activity change, negative = inhibition, most hits filed as inhibitors. 4.4% of 390,000 active. AlphaScreen JMJD2A-Tudor / H3K4me3 peptide binding; also: % is scaled to controls: 0 for no effect and ±100 for the full control effect; nearly all actives have a fitted effect of over 50% in size
Sfp PPTase inh – qHTS Assay for Inhibitors of Bacillus subtilis Sfp phosphopantetheinyl transferase (PPTase); 4'-phosphopantetheinyl transferase ffp (Bacillus subtilis), Q9F4F7; Biochemical Sfp PPTase activity, qHTS; Potency, µM, for the others: largest response in the series, negative = inhibition, usual class: inhibitors; 3.5% of 310,000 active; AID 1490, 2009;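 also: the enzyme is Sfp with the accession as filed and its product quenches rhodamine fluorescence; 0% = enzyme reaction without inhibitor and -100% = no enzyme wells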
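Sfp 15 nM + cpd, 15 min RT; start w/ rhodamine-CoA 5 uM, BHQ-2-YbbR 12.5 uM (final); 50 mM Hepes pH 7.6, 10 mM MgCl2, 0.01% NP-40, 0.01% BSA; read 525/598 nm at 0 and 30 min.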
HP1b chromo inh – HTS for Inhibitors of HP1-beta Chromodomain Interactions with Methylated Histone Tails; Chromobox protein homolog 1 (Homo sapiens), P83916; AlphaScreen HP1-beta / biotin-H3K9me3 peptide binding; Potency, µM (doses to about 114 µM), for the others: at the top dose activity change, negative = inhibition, usual class: inhibitors; 0.56% of 390,000 active; also: nearly all actives have a fitted effect of over 70% in size
Target sequence (P83916 whole entry, looked up): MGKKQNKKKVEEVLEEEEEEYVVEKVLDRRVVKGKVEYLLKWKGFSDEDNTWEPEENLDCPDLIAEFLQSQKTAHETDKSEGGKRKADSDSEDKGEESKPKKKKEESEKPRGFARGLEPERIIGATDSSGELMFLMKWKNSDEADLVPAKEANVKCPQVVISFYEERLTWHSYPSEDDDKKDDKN
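AlphaScreen: HP1-beta (50 nM) preformed 30 min with biotin-H3(1-18)K9me3 peptide (50 nM) in PBS pH 7.4, 0.01% Tween-20. Compound added for 30 min at RT, then streptavidin donor/nickel chelate acceptor beads (10 ug/mL) for 30 min.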
12-LOX inh – Primary qHTS assay for inhibitors of human arachidonate 12S-lipoxygenase (ALOX12): Round 2; purified 12hLO, xylenol orange hydroperoxide absorbance; Potency, µM (titrated, usually from 108 µM), without a hit: at the top dose activity change, negative = inhibition, actives largely listed as inhibitors; 1.1% of 580,000 active; AID 1671190, 2021; also: % is scaled to controls: 0 for no effect and ±100 for the full control effect
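Purified human 12hLO (150 nM final) in 25 mM Hepes, 0.01% Triton X-100, pH 7.0 was preincubated 15 min at room temperature with compound. Then 40 uM arachidonic acid was added, 30 min. Hydroperoxide was read by Fe-XO absorbance ratio 573/405 nm.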
* marks the source's active call; other numbers are inactive results; ? = inconclusive; nt = no result shown; ! = repeats disagree; [ ] = dose if it differs, or a comment. Calls follow the shape of the dose curve; as a rule, active = well fitted curve in the direction sought with a large enough effect; inconclusive = small, poorly fitted or top-dose-only effect, or another doubt; inactive = no such curve, though single readings can be large; an effect the other way counts as inactive or inconclusive. Potency is read from the fitted curve at half-maximal effect.

SMILES	BAZ2B block	G9a block	JMJD2A Tudor inh	Sfp PPTase inh	HP1b chromo inh	12-LOX inh
NC(=O)c1c(NC(=O)c2ccccc2)sc2c1CCN(Cc1ccccc1)C2	-3.5%	2.9%	-18.4%	14.8%	47.2%	5.6%
CCOC(=O)N1CCN(c2nc(=S)n(-c3ccccc3)c(C)c2C(C)=O)CC1	-2.7%	?	-26.9%	-13.9%	33.5%	31.6µM*
CC(C(=O)Nc1ccccc1)C(=O)Nc1ccccc1	13.0%	-5.3%[0.501 µM]	-17.4%	2.7%	34.2%	0.0%
COc1ccccc1N1CCN(c2ncccc2CNC(=O)c2ccco2)CC1	nt	nt	nt	nt	nt	2.6%
CCOc1ccc(Oc2ccc(Cl)cc2N)cc1	?	50.1µM*	1.4%	4.6%	46.5%	-3.1%
Cc1cccc(C2CCCN2C(=O)Nc2ccc(Br)c(C)c2)c1 (stereo not drawn)	nt	nt	nt	nt	nt	-25.3%
O=C(CSc1nnc(Cn2c(=O)sc3ccccc32)n1-c1ccccc1)Nc1nccs1	-8.6%	35.5µM*	-16.2%	79.4µM*	50.3%	-4.7%[57.4 µM]
COc1cccc2cc(C(=O)C3=C(O)C(=O)N(CCN4CCOCC4)C3c3cccs3)oc12 (stereo not drawn)	-7.9%	17.3%[59 µM]	79.4µM*	-24.0%	7.1%	?
CCOC(=O)c1c(C)oc2c1c(CN1CCN(CCO)CC1)c(O)c1ccccc12	nt	1.41µM*	?	?	?	?
N#C/C(=C/c1cn(-c2ccccc2)nc1-c1cccc(OCc2ccc(F)cc2)c1)C(=O)NCCCn1ccnc1	10µM*	1.1%[59 µM]	15.8µM*	?	-20.6%	-5.7%
CCOc1cc2ccccc2cc1C(=O)Nc1nnc(C2CC2)s1	nt	nt	nt	nt	nt	11.7%
O=S(=O)(Cc1ccc(Cl)cc1)N1CCN(Cc2ccccc2)CC1	-6.6%	?	-9.6%	0.3%	41.5%	0.7%
CCN(CC)S(=O)(=O)c1ccc(NCc2cc(C)ccc2C)cc1	nt	nt	nt	nt	nt	-7.2%
O=C(NCc1ccc(Cl)cc1)c1ncn[nH]1	79.4µM*	-4.7%	-8.5%	-6.7%	30.1%	10.0%
Cc1ccc(C(c2ccc(C)o2)c2cccc([N+](=O)[O-])c2O)o1	39.8µM*	39.8µM*	50.1µM*	?	?	?
Cn1c(=O)c2c(nc(Cl)n2CC(=O)c2ccc(Br)cc2)n(C)c1=O	nt	nt	nt	nt	nt	-26.7%
Cc1ccc2scc(N3CCN(c4ccccc4)CC3)c(=O)c2c1	?	?	44.7µM*	nt	-4.5%[57 µM]	-13.3%
COc1ccc(NC(=O)C2=C(C)Nc3nc(SCc4ccccc4C)nn3C2c2cc(OC)c(O)c(OC)c2)cc1 (stereo not drawn)	79.4µM*	-25.8%[59 µM]	-9.9%	nt	32.5%	?
O=C(Nc1cccc(-c2nc3cccnc3s2)c1)C1c2ccccc2Oc2ccccc21	79.4µM*	?	?	5.8%	25.5%	-19.4%
Cn1nc(-c2nncn2CC2CC2)c2c1CCN(C(=O)c1nn(C)c3ccccc13)C2	nt	nt	nt	nt	nt	10.8%
COc1ccc(N2CCC(CNC(=S)Nc3cc(C)ccc3C)C2)cc1 (stereo not drawn)	31.6µM*	?	39.8µM*	-2.7%	?	?
CC1Cc2cc(/C=C3/SC(=S)NC3=O)ccc2O1 (stereo not drawn)	-36.1%	?	?	-2.4%	-11.2%	?
Cc1ccc(C(=O)CSc2nnc(-c3ccccc3N)n2C)cc1C	2.7%	-7.4%[59 µM]	-23.3%	7.4%	26.9%	0.4%
